Assay results from PubChem BioAssay.
Inconclusive results are not listed. For some assays here: Entries with a potency or affinity are not part of this list. Active and inactive are the calls of the source.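 The calls were made as follows, unless noted: active = thallium flux through the channel raised or lowered by more than 3 SD from vehicle-only wells, actives on both sides; inactive = the rest.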

Tests used:
[1] = antimalarial activity against Dd2 strain (AID 2302;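 active = growth inhibition above 50% at the single 2 µM test dose, taken to imply half-maximal potency below 2 µM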;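 also: 0% = DMSO untreated growth and 100% = chloroquine plus artemisinin killed control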); conditions: P. falciparum Dd2 in RBCs, LDH growth readout, 72 h; at 2 µM; stronger effect = higher value
[2] = human hepatoma cell viability loss – ATP luminescence, cytotoxicity control for P. falciparum antimalarial project, primary screen (AID 2303;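 active = inhibition above 50%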;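 also: 0% = DMSO wells and 100% = digitonin-killed cells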); conditions: HepG2 viability, 24-48 h, at 10 µM, stronger effect = higher value
[3] = target: L-lactate dehydrogenase (Plasmodium falciparum (isolate CDC / Honduras)) (UniProt Q27743); assay: PfLDH activity inhibition – cell lysate, 3D7 strain, counter-screen for P. falciparum growth inhibition project (AID 2304; call rule not given here;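 also: 0% = vehicle and 100% = reference inhibitor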); conditions: P. falciparum 3D7 crude extract, LDH APAD/NBT absorbance; at 2 µM; stronger effect = higher value
[4] = inhibition of 3D7 malaria parasite growth – strain 3D7 (AID 2306; call rule not given here;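 also: 0% = DMSO wells and 100% = chloroquine plus artemisinin control wells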); conditions: P. falciparum 3D7 erythrocytic growth, LDH absorbance, 72 h; at 2 µM; stronger effect = higher value
[5] = target: Protein kinase 7 (PK7), Plasmodium falciparum 3D7 (PF3D7_0213400) (UniProt Q7YTF7); assay: inhibition of Plasmodium PK7 catalytic activity – biochemical, TCAMS antimalarial set, Kinase-Glo luminescence (AID 1159587; call rule not given here); conditions: recombinant PfPK7, Kinase-Glo ATP depletion luminescence
[6] = target: Calcium-dependent protein kinase 4 (Plasmodium falciparum (isolate 3D7)) (UniProt Q8IBS5); assay: PfCDPK4 kinase inhibitors, biochemical, TCAMS library (AID 1159588; cut-off not given, nearly all actives have IC50 up to about 0.91 µM); conditions: recombinant PfCDPK4, Kinase-Glo ATP depletion luminescence
[7] = viability loss in pontine glioma line – cell-based, SU-DIPG-XVII, MIPE5.0, CellTiter-Glo, qHTS, dose response (AID 1347060; cut-off not given, nearly all actives have AC50 up to about 26 µM;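 also: cells exposed to compound for 48 hours before viability readout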); conditions: CellTiter-Glo ATP luminescence
[8] = viability loss in pontine glioma line – cell-based, JHH-DIPG-1, MIPE4.0, CellTiter-Glo, qHTS, dose response (AID 1347062; cut-off not given, nearly all actives have AC50 up to about 27 µM;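 also: cells exposed to compound for two days before readout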); conditions: JHH-DIPG-1 viability, CellTiter-Glo ATP luminescence
[9] = viability loss in pontine glioma line – cell-based, SU-DIPG-IV, MIPE4.0, CellTiter-Glo, qHTS, dose response (AID 1347063; cut-off not given, nearly all actives have AC50 up to about 30 µM;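 also: compound exposure lasted 48 hours before the viability readout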); conditions: CellTiter-Glo ATP luminescence
[10] = viability loss in pontine glioma line – cell-based, SU-DIPG-XXV, MIPE5.0, CellTiter-Glo, qHTS, dose response (AID 1347065; cut-off not given, nearly all actives have AC50 up to about 26 µM;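 also: cells exposed to compound for 48 hours before ATP readout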); conditions: CellTiter-Glo ATP luminescence
[11] = growth inhibition of DIPG cells – cell-based, MIPE4.0 library, CellTiter-Glo luminescence, qHTS (AID 1347066; cut-off not given, nearly all actives have AC50 up to about 30 µM;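 also: cells exposed to compound for 48 hours before readout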); conditions: SU-DIPG-VI viability, CellTiter-Glo ATP luminescence
[12] = JHH-DIPG-1 glioma cell viability, MIPE5.0 library, CellTiter-Glo luminescence, qHTS (AID 1347067; cut-off not given, nearly all actives have AC50 up to about 26 µM;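 also: cells exposed to compound for 48 hours before readout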); conditions: JHH-DIPG-1 glioma viability, CellTiter-Glo ATP luminescence
[13] = growth inhibition of DIPG cells – cell-based, MIPE5.0 library, qHTS (AID 1347068; cut-off not given, nearly all actives have IC50 up to about 30 µM;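 also: cells exposed to compound for 48 hours before viability readout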); conditions: SU-DIPG-XXV viability
[14] = viability loss with induced miR-34 in A549 – imaging, A549 dox-inducible miR-34, nuclei and caspase counts, primary screen (AID 1347080;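 active = compounds whose cell count with miR-34 switched on is under 0.7 times the count with it off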); conditions: A549 miR-34 inducible, Hoechst nuclei count, 48 h
[15] = compounds altering HSF1 focus formation in cells – imaging, Selleck Cancer Library (AID 1347162; in the data active = plate-normalised HSF1 focus index below about 0.46); conditions: human cells, HSF1 nuclear foci imaging, at 10 µM; SSMD: measured here: HSF1 foci SSMD mean; cell count: measured here: cell number; plate-normalised HSF1 focus index: stronger effect = lower value
[16] = blockers of cellular phospholipid synthesis – cell-based, LOPAC library, screen 4, primary screen (AID 1347384; call rule not given here); conditions: animal cells, phospholipid biosynthesis inhibition screen; at 10 µM
[17] = galactose survival enhancers in mitochondrial complex I cybrids – cell-based, galactose medium, ATP luminescence, primary screen (AID 1645843;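 active = z-score of at least 1.8 in each of two replicates, scored against plate mean and spread of sample wells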;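 also: positive z means more ATP and so rescue of galactose-driven cybrid death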); conditions: complex I mutant cybrid cells, 72 h, stronger effect = higher value
[18] = target: Plasmodium falciparum protein kinase 6 (PK6, PF3D7_1337100) (UniProt Q8IDW1); assay: PfPK6 kinase inhibitors, biochemical, TCAMS library (AID 1159586; call rule not given here); conditions: recombinant PfPK6, Kinase-Glo ATP depletion luminescence
[19] = tested on: F380Y; assay: BK channel mutant inhibitors and activators – cell-based, U2OS BacMam, thallium flux, beta subunits, selectivity assay, profiling panel (AID 1259406); conditions: U2OS BacMam BK variants, at 30 µM;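 also: initial slope of Thallos dye fluorescence rise after thallium is added; log ratio against the mean of 0.3% DMSO vehicle wells on the same plate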
[20] = tested on: F380Y/beta1; assay: as above; conditions: U2OS BacMam BK variants, at 30 µM
[21] = tested on: F380Y/beta2Delta; assay: as above; conditions: U2OS BacMam BK variants, at 30 µM
[22] = tested on: F380Y/beta4; assay: as above; conditions: U2OS BacMam BK variants, at 30 µM
[23] = target: Calcium-activated potassium channel subunit alpha-1 (Homo sapiens) + Leucine-rich repeat-containing protein 26 (Homo sapiens) (UniProt Q12791+Q2I0M4); assay: as above; conditions: U2OS BacMam BK variants, F380Y/Slo1WT/gamma1, at 30 µM
[24] = tested on: R275C; assay: as above; conditions: U2OS BacMam BK variants, at 30 µM
[25] = tested on: R275C/beta1; assay: as above; conditions: U2OS BacMam BK variants, at 30 µM
[26] = tested on: R275C/beta2Delta; assay: as above; conditions: U2OS BacMam BK variants, at 30 µM
[27] = tested on: R275C/beta4; assay: as above; conditions: U2OS BacMam BK variants, at 30 µM
[28] = tested on: R275C/Slo1WT/beta2; assay: as above; conditions: U2OS BacMam BK variants, at 30 µM

Sequence of Plasmodium falciparum protein kinase 6 (PK6, PF3D7_1337100) (Q8IDW1 1-305): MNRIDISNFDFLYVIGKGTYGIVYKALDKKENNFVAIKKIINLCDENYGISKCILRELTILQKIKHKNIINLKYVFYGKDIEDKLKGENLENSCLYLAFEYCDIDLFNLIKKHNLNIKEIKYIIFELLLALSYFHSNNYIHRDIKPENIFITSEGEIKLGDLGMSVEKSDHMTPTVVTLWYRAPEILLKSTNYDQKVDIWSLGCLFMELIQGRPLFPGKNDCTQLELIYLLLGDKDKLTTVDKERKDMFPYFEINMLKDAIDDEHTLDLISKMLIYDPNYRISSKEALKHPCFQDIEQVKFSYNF
Sequence of Calcium-activated potassium channel subunit alpha-1 (Homo sapiens) + Leucine-rich repeat-containing protein 26 (Homo sapiens) (Q2I0M4 whole entry, looked up, one chain of several): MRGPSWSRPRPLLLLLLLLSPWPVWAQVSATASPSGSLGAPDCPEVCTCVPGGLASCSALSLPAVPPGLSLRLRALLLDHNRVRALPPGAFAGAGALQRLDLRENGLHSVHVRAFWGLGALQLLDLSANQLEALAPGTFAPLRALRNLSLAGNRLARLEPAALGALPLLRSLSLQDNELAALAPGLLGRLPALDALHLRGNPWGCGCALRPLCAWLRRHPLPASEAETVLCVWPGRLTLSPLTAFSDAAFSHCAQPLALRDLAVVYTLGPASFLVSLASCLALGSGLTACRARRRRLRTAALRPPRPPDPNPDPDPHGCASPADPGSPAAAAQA
Sequence of Protein kinase 7 (PK7), Plasmodium falciparum 3D7 (PF3D7_0213400) (Q7YTF7 1-343): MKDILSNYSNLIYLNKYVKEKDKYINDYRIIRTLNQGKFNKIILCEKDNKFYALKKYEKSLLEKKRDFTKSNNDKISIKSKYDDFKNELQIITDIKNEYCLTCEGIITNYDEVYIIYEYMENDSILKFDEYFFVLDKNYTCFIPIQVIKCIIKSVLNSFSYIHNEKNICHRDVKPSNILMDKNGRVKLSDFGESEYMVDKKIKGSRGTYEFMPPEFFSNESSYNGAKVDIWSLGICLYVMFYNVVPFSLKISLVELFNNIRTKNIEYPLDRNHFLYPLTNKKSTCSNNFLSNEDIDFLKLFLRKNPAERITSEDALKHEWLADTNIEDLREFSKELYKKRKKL
Sequence of L-lactate dehydrogenase (Plasmodium falciparum (isolate CDC / Honduras)) (Q27743 whole entry, looked up): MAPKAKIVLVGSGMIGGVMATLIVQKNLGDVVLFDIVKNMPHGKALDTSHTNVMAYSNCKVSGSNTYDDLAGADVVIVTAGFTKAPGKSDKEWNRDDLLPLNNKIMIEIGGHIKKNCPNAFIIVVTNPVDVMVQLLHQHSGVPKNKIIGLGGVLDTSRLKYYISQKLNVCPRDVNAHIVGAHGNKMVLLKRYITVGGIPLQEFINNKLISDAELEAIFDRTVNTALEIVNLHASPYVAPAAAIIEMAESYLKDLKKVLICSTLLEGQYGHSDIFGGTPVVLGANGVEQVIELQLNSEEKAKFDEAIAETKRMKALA
Sequence of Calcium-dependent protein kinase 4 (Plasmodium falciparum (isolate 3D7)) (Q8IBS5 whole entry, looked up): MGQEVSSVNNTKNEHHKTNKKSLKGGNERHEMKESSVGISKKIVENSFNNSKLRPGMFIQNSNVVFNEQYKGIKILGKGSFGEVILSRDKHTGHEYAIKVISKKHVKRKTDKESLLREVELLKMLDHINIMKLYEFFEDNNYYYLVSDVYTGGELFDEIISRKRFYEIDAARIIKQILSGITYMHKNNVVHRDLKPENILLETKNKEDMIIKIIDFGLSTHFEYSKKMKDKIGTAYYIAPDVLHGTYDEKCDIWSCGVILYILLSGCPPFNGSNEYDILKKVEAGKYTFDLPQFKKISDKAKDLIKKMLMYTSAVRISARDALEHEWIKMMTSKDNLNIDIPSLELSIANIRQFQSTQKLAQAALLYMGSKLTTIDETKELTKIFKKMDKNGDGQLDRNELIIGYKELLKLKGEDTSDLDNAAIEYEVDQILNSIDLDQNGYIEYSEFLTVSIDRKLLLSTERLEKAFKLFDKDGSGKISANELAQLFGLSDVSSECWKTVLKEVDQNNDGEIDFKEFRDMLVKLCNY

CCN(CC)CCOc1ccc(Nc2ncc3cc(-c4c(Cl)cccc4Cl)c(=O)n(C)c3n2)cc1
0.543: fold change ([14]; measured here: relative caspase fold change +Dox/-Dox)
active: growth inhibition [1] 91% | inhibition [2] 72% | growth inhibition [4] 90% | AC50 [7] 417 nM | AC50 [8] 2960 nM | AC50 [9] 4180 nM | AC50 [10] 1860 nM | AC50 [11] 20900 nM | AC50 [12] 4680 nM | IC50 [13] 2950 nM
inactive: inhibition [3] 1% | outcome [5] | outcome [6] | fold change ([14]; stronger effect = lower value, cell number ratio, induced over uninduced) 1.1 | plate-normalised HSF1 focus index [15] 0.335 | outcome [16] | z-score [17] -1.38
-11.2: SSMD [15]
761: cell count ([14]; measured here: total cells with miR-34 induction, stronger effect = lower value)
694: cell count ([14]; measured here: total cells without miR-34 induction)
5360: cell count [15]

O=C(Nc1cccc(-c2nn3ncccc3c2-c2ccnc(Nc3cccc(-c4cnco4)c3)n2)c1)c1c(F)cccc1F
inactive: inhibition [3] 2% | outcome [18] | outcome [5]
active: growth inhibition [1] 98% | inhibition [2] 96% | growth inhibition [4] 97%

NS(=O)(=O)CCc1cccc(Nc2nccc(-c3c(-c4cccc(NC(=O)c5c(F)cccc5F)c4)nn4ccccc34)n2)c1
active: growth inhibition [1] 97% | inhibition [2] 84% | growth inhibition [4] 98%
inactive: inhibition [3] 3% | outcome [18] | outcome [5]

O=C(Nc1cccc(-c2nn3ccccc3c2-c2ccnc(Nc3ccc(C(=O)N4CCOCC4)cc3)n2)c1)c1c(F)cccc1F
active: growth inhibition [1] 97% | inhibition [2] 72% | growth inhibition [4] 99%
inactive: inhibition [3] 4% | outcome [18] | outcome [5]

CCn1c(-c2nonc2N)nc2c(-c3cccc(NC(=O)Nc4ccccc4Cl)c3)ncc(OCCCN)c21
inactive: inhibition [2] 2% | inhibition [3] -4% | outcome [18] | outcome [5]
active: growth inhibition [1] 74% | growth inhibition [4] 99%

COc1cc(Nc2nccc(-c3c(-c4cccc(NC(=O)c5c(F)cccc5F)c4)nn4ccccc34)n2)cc(OC)c1OC
active: growth inhibition [1] 98% | inhibition [2] 74% | growth inhibition [4] 98%
inactive: inhibition [3] 4% | outcome [18] | outcome [5]

NS(=O)(=O)c1ccc(Nc2nccc(-c3c(-c4cccc(NC(=O)c5c(F)cccc5F)c4)nn4ccccc34)n2)cc1
inactive: inhibition [3] -7% | outcome [5] | outcome [6]
active: growth inhibition [1] 89% | inhibition [2] 83% | growth inhibition [4] 93%

CCn1c(-c2nonc2N)nc2c(-c3cccc(NC(=O)NC45CC6CC(CC(C6)C4)C5)c3)ncc(OCCCN)c21
active: growth inhibition [1] 63% | inhibition [2] 100% | growth inhibition [4] 94%
inactive: inhibition [3] -2% | outcome [18] | outcome [5]

CCn1c(-c2nonc2N)nc2c(-c3cccc(NC(=O)Nc4cccc(C#N)c4)c3)ncc(OCCCN)c21
inactive: inhibition [2] 37% | inhibition [3] 0% | outcome [18] | outcome [5]
active: growth inhibition [1] 80% | growth inhibition [4] 92%

CCn1c(-c2nonc2N)nc2c(-c3cccc(NC(=O)Nc4ccc5c(c4)CCC5)c3)ncc(OCCCN)c21
active: growth inhibition [1] 94% | growth inhibition [4] 99%
inactive: inhibition [2] 26% | inhibition [3] -2% | outcome [18] | outcome [5]

Cc1cc(C(=O)ON=C(N)c2ccc([N+](=O)[O-])o2)no1
inactive: log fold change Tl+ flux [19] 0.0152 | log fold change Tl+ flux [20] 0.0208 | log fold change Tl+ flux [21] 0.0122 | log fold change Tl+ flux [22] 0.0216 | log fold change Tl+ flux [23] 0.00414 | log fold change Tl+ flux [24] -0.00373 | log fold change Tl+ flux [25] 0.00585 | log fold change Tl+ flux [26] -0.00874 | log fold change Tl+ flux [27] 0.0176 | log fold change Tl+ flux [28] -0.0342

CC12CCC(c3c1nn(-c1ccccc1)c3C(F)(F)F)C2(C)C (stereo unspecified)
inactive: log fold change Tl+ flux [19] 0.0382 | log fold change Tl+ flux [20] 0.00752 | log fold change Tl+ flux [21] 0.00374 | log fold change Tl+ flux [22] 0.00603 | log fold change Tl+ flux [23] 0.00466 | log fold change Tl+ flux [24] 0.00439 | log fold change Tl+ flux [25] -0.0295 | log fold change Tl+ flux [26] 0.0124 | log fold change Tl+ flux [27] -0.0271 | log fold change Tl+ flux [28] -0.0353

COc1ccc(Cl)cc1N1C(=O)C=C(c2ccccc2)C1=O
inactive: log fold change Tl+ flux [19] 0.0164 | log fold change Tl+ flux [20] 0.00407 | log fold change Tl+ flux [21] -0.00673 | log fold change Tl+ flux [22] -0.00456 | log fold change Tl+ flux [23] 0.00342 | log fold change Tl+ flux [24] -0.0171 | log fold change Tl+ flux [25] 0.056 | log fold change Tl+ flux [26] 0.00976 | log fold change Tl+ flux [27] 0.0143 | log fold change Tl+ flux [28] -0.0335

COc1cccc(C=NNC(=O)C2CCCN(C(=S)NNC3CC4C=CC3C4)CC2)c1O (stereo unspecified)
inactive: log fold change Tl+ flux [19] 0.0111 | log fold change Tl+ flux [20] -0.0549 | log fold change Tl+ flux [21] -0.0296 | log fold change Tl+ flux [22] 0.0197 | log fold change Tl+ flux [23] 0.0309 | log fold change Tl+ flux [24] -0.00837 | log fold change Tl+ flux [25] 0.0189 | log fold change Tl+ flux [26] -0.0281 | log fold change Tl+ flux [27] -0.00446 | log fold change Tl+ flux [28] 0.00307

O=S(=O)(Nc1ccccc1SCc1ccc2nonc2c1)c1cccs1
active: log fold change Tl+ flux [19] -0.159 | log fold change Tl+ flux [22] -0.14 | log fold change Tl+ flux [23] -0.142 | log fold change Tl+ flux [24] -0.262 | log fold change Tl+ flux [28] -0.239
inactive: log fold change Tl+ flux [20] -0.065 | log fold change Tl+ flux [21] -0.0553 | log fold change Tl+ flux [25] 0.0365 | log fold change Tl+ flux [26] -0.00587 | log fold change Tl+ flux [27] -0.0288

CC1(C)CC(=O)C=C(NCCCCCCCCNC2=CC(=O)CC(C)(C)C2)C1
inactive: log fold change Tl+ flux [19] 0.000907 | log fold change Tl+ flux [20] 0.0262 | log fold change Tl+ flux [21] 0.0043 | log fold change Tl+ flux [22] 0.0246 | log fold change Tl+ flux [23] -0.0867 | log fold change Tl+ flux [24] -0.0564 | log fold change Tl+ flux [25] -0.0828 | log fold change Tl+ flux [26] -0.0562 | log fold change Tl+ flux [27] -0.0723
active: log fold change Tl+ flux [28] -0.149

Cc1cc(NC(=S)N2CCCCCC2)ccc1Br
inactive: log fold change Tl+ flux [19] -0.0478 | log fold change Tl+ flux [20] 0.0387 | log fold change Tl+ flux [21] -0.0137 | log fold change Tl+ flux [22] -0.0575 | log fold change Tl+ flux [23] -0.0699 | log fold change Tl+ flux [24] 0.0117 | log fold change Tl+ flux [25] -0.00715 | log fold change Tl+ flux [26] -0.0104 | log fold change Tl+ flux [28] -0.00913
active: log fold change Tl+ flux [27] 0.081
